From PubChem BioAssay
TWEAK Fn14 block – inhibitors of TWEAK-Fn14 interaction signaling. TWEAK-stimulated Fn14 reporter cells, luciferase luminescence, 8 h. inhibition, % at 10 µM. actives 2% (n = 360,000). AID 1159606; in the data active = inhibition above about 50%
LGR2 inh – Drosophila LGR2 receptor signaling inhibition | HEK293 LGR2, CRE-luciferase, bursicon-stimulated, 4 h | inhibition, % at 9.99 µM | actives 0.35% (n = 380,000);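 active = drop in luminescence signal, shown as inhibition above about 50% in the replicate tests, limit read from the data, passing the limit was not always enough; inconclusive = probably only some replicates passing the limit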;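 also: agonist challenge used bursicon conditioned medium at about half maximal strength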
HSP90 refold inh – blocks HSP90-mediated luciferase refolding in reticulocyte lysate. actives 0.91% (n = 290,000). Rabbit reticulocyte lysate, luciferase refolding luminescence, 3 h. inhibition, % at 5.6 µM. AID 1789;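 active = inhibition above the screen-wide mean plus 3 SD, computed separately per campaign, cut at about 16% in these data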;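 also: inhibitors lower the luminescence because luciferase stays unfolded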
TROY signal inh – TROY signaling inhibition; inhibition, % at 10 µM; actives 0.98% (n = 360,000); Q293 LMP1-TROYcd NF-kB luciferase reporter, 4 h; AID 1347056;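 active = compounds whose plate-normalised and pattern-corrected inhibition of the luciferase reporter signal at the single screening dose is 50% or more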
A number is an active result; . = inactive; ? = inconclusive; / = no result given. Rows were chosen to be rich in hits. Some 2.2% of all compounds tested hit in one or more screens of this group.

SMILES	TWEAK Fn14 block	LGR2 inh	HSP90 refold inh	TROY signal inh
O=C(Cc1ccccc1)N1C[C@@H]2[C@H](c3ccccc31)[C@@H](CO)N2C(=O)Cc1ccccc1	/	.	/	/
O=C(c1cccnc1)N1C[C@H]2[C@@H](c3ccccc31)[C@H](CO)N2CC1CCCCC1	/	.	/	/
COc1ccc2[nH]c3c(c2c1)CCn1c-3nc2ccccc2c1=O	51	/	.	.
C=CC[C@@H](CC(=O)N(CCO)Cc1ccccc1)C(=O)NC[C@H](OC(=O)[C@@H](CC=C)Cc1ccc(F)cc1)c1ccccc1	52	.	/	.
C[C@@H]1CN([C@@H](C)CO)C(=O)c2cc(C3=CCCCC3)cnc2O[C@H]1CN(C)C(=O)CN1CCOCC1	/	.	/	/
Cc1ccc(S(=O)(=O)NCCCNS(=O)(=O)c2ccc(C)cc2)cc1	.	.	/	.
CC(C)Cn1c(C(C)C)nc([N+](=O)[O-])c1S(=O)(=O)c1ccc(F)cc1	50.2	/	.	.
Cc1ccc(S(=O)(=O)N(C)C[C@@H]2Oc3ccc(NS(=O)(=O)c4cccs4)cc3CC(=O)N([C@H](C)CO)C[C@H]2C)cc1	/	.	/	/
CN(C)c1ccc(/C=N/n2ncc3ccccc32)cc1	54	/	.	.
C[C@H]1CCCCO[C@H](CN(C)Cc2ccccc2)[C@@H](C)CN([C@@H](C)CO)C(=O)c2cc(NC(=O)C3CCCCC3)ccc2O1	/	.	/	/
CCS(=O)(=O)N1CCCCN2[C@H](CO)[C@H](c3ccc(-c4ccc(C#N)cc4)cc3)[C@H]2C1	/	.	/	/
C#CCOCCOCCOCCNc1nc(N2CCN(C(=O)CCCCCCCCCCNC(=O)Cn3cc(C[C@@H](C)O)nn3)CC2)nc(N2CCN(C(=O)CCCCCCCCCCNC(=O)[C@@H](CCSC)n3cc(CCO)nn3)CC2)n1	60	/	/	.
O=C(C#Cc1ccccc1)c1ccco1	94	50	.	58
Cc1noc(C)c1NC(=O)Nc1ccc2c(c1)C(=O)N([C@@H](C)CO)C[C@H](C)[C@@H](CN(C)Cc1ccc(C(F)(F)F)cc1)OCCCC[C@H](C)O2	/	.	/	/
Cc1[nH]nc2c1C(c1cc(Br)cs1)C(C#N)=C(N)O2 (stereo not drawn)	61	.	.	.
COc1cccc(CNc2nc3cc(-c4cnn(Cc5ccccc5)c4)sc3c(=O)n2C)c1	68	/	/	.
Cc1ccc(/C=N\NC(=O)c2csnn2)cc1	50	/	.	.
Cc1cccc(C(=O)n2c(=S)nc3ccccn32)c1	77	/	.	.
CC(C)C(Cl)=NOC(=O)Nc1ccc(F)cc1	51.1	.	/	.
CCC1(C)Cc2c(sc(NC(=S)NC(=O)c3ccccc3)c2C#N)CO1 (stereo not drawn)	.	.	.	.
COc1ccc(-c2cc(C(F)(F)F)nc(S(=O)(=O)CCCC(=O)Nc3cccnc3Cl)n2)cc1OC	94	?	.	.
C=CC[C@H](CC(=O)N(CCO)Cc1ccccc1)C(=O)N[C@@H](COC(=O)[C@H](CC=C)CC(=O)OC(C)(C)C)Cc1c[nH]c2ccccc12	.	.	/	.
C#CCOCCOCCOCCNc1nc(N2CCN(C(=O)CCCCCCCCCCNC(=O)Cn3cc(C[C@@H](C)O)nn3)CC2)nc(N2CCN(C(=O)CCCCCCCCCCNC(=O)[C@@H]([C@H](C)CC)n3cc(CCCCCN)nn3)CC2)n1	.	/	/	68
Cn1c(-c2ncc(F)cc2F)cc2onc(-c3c(F)cccc3Cl)c2c1=O	.	.	/	.
COc1ccc(-c2coc3c(C(=O)Nc4ccc(OC)nc4)cccc23)c(C)c1	.	.	/	.
SMILES	TWEAK Fn14 block	LGR2 inh	HSP90 refold inh	TROY signal inh
Cc1oc(-c2cc(F)ccc2F)nc1CN1CCN(c2ncnc3ccccc23)CC1	52.2	.	.	.
COc1cc(OC)c(OC)cc1/C=C/C(=O)c1ccc(NS(=O)(=O)c2ccc(C)cc2)cc1	62	.	.	.
CCOC(=O)N1CCC(Nc2ncnc3c2cnn3-c2ccc(Cl)cc2)CC1	.	.	.	50.2
COc1ccccc1NC(=O)c1ccc(CS(=O)(=O)c2ccc(C)cc2)cc1	.	.	.	.
CCOc1nc(NCCc2ccc(OC)c(OC)c2)nc(N2CCN(c3ccc(OC)cc3)CC2)n1	.	/	.	.
CC(=O)Oc1ccc(OC(C)=O)c(SCCCCCCl)c1	76.0	.	.	.
C=CCN=C1NN=C(c2cc(C)n(CCOC)c2C)CS1	.	?	.	.
CC(C)c1ccc(-n2c(-c3ccccc3)c[n+]3c2CCc2ccccc2-3)cc1	84	54	.	59
Cc1ccc2occ(/C=N/NC(=O)c3ccccc3Br)c(=O)c2c1	71.3	.	.	.
CCOC(=O)N1CCN(S(=O)(=O)c2ccc(C(=O)Nc3nc4ccccc4s3)cc2)CC1	.	.	.	.
C=C1C(=O)O[C@@H]2C[C@@H](C)[C@@H]3C=CC(=O)[C@@]3(C)[C@@H](OC(C)=O)[C@H]12	/	103	/	/
COc1ccc(Oc2ccc(/C=N/NC(=O)c3cccnc3)cc2[N+](=O)[O-])cc1	.	/	.	.
c1nc(CCO[C@H]2CCCCO2)cc2cc3c(cc12)OCO3	92	91	/	60
O=C(N/N=C/c1ccccn1)c1[nH]c2ccc([N+](=O)[O-])cc2c1-c1ccccc1	.	.	.	54
N#C[C@@H]1[C@H](c2ccc(C#CCC3CCCC3)cc2)[C@@H](CO)N1C(=O)CN1CCOCC1	/	.	/	/
COc1ccc2c3c(n(C)c2c1)[C@H](CO)N(C(=O)Nc1ccc(F)cc1)CC31CN(Cc2cccc(F)c2)C1	/	.	/	/
Cc1nn(Cc2ccccc2)c(Cl)c1/C=N/NC(=O)c1cccnc1	.	.	.	.
COc1ccc(S(=O)(=O)N(C)C[C@@H]2OCCCC[C@H](C)Oc3ccc(NC(=O)c4ccncc4)cc3C(=O)N([C@H](C)CO)C[C@H]2C)cc1	/	.	/	/
O=C(NC(c1ccccc1)c1ccc2ccccc2n1)C1CCN(CCOc2ccc(Cl)cc2)CC1 (stereo not drawn)	92.5	.	/	.
Cc1ccc(C2/C(=C(\O)c3cnn(-c4ccccc4)c3C)C(=O)C(=O)N2CCN(C)C)o1 (stereo not drawn)	.	/	.	.
CC(Oc1ccc(Cl)cc1Cl)C(=O)Nc1ccc2oc(-c3ccncc3)nc2c1 (stereo not drawn)	54	/	.	59
Cc1ccccc1-c1cc(C(=O)Nc2sc(C)c(C)c2C(N)=O)c2ccccc2n1	.	/	.	.
CCOc1cc(/C=N\NC(=O)c2ccc(NC(=O)C(C)(C)C)cc2)ccc1OC(=O)c1cccc(C)c1	86	/	.	53
COc1ccccc1-c1cnc2c(c1)C(=O)N([C@H](C)CO)C[C@@H](C)[C@H](CN(C)Cc1cncnc1)O2	/	.	/	/
CC(C)Oc1ccc(CSC(=N)N)cc1	65.0	/	.	.
SMILES	TWEAK Fn14 block	LGR2 inh	HSP90 refold inh	TROY signal inh
O=[N+]([O-])c1ccc(Sc2ccncn2)c([N+](=O)[O-])c1	77	?	/	.
COc1ccc(CCNC2=C(Cl)C(=O)N(CCc3ccc(OC)c(OC)c3)C2=O)cc1OC	51.4	/	.	.
c1ccc2[nH]c(-c3cscn3)nc2c1	.	.	.	.
COCC(=O)N[C@H]1CC[C@H](CC(=O)NCc2ccccc2OC)O[C@H]1CO	/	.	/	/
CCc1cccc(N=c2c([N+](=O)[O-])nn(-c3ccc4c(c3)OCCO4)n2O)c1	.	.	.	55
O=C(NCCN1CCOCC1)c1ccc(Cl)c(Cl)c1	.	.	.	.
